NS1 inh – qHTS Assay for Inhibitors of Influenza NS1 Protein Function | Potency, µM (doses to about 46.1 µM), inactives show at the highest dose activity, positive = more growth | 0.4% of 270,000 active | AID 2326, 2010; calls by dose curve; further: potency means the concentration at half of the fitted maximal effect; actives are rising curves; nearly all actives have a fitted effect of over 50% in size
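Read-out: OD600 growth recovery of NS1-expressing budding yeast. Cells grown overnight at 30C in -URA glucose medium, washed, resuspended and diluted 1:100 in 2% galactose assay medium, pH 6.0. Same strain lacking NS1 served as positive control.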
Giardia FBPA inh – qHTS Assay for Inhibitors of Fructose-1,6-bisphosphate Aldolase from Giardia Lamblia; A8B2U2; purified Giardia FBPA; Potency, µM (series often up to 59.6 µM), without a hit: top-dose activity, negative = inhibition, actives largely listed as inhibitors; 0.71% of 290,000 active; AID 2451, 2010; further: potency means the concentration at half of the fitted maximal effect; on the % scale 0 is the no-effect control and ±100 the full control effect; nearly all actives have a fitted effect of over 55% in size
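40 nM FBPA preincubated 10 min at RT with compound (up to 57.5 uM final), then substrate plus GAPDH/TPI/NAD/arsenate coupling and diaphorase/resazurin added. Fluorescence read after 20 min at RT, 525/598 nm.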
Shiga toxin inh – A qHTS for Small Molecule Inhibitors of Shiga Toxin; inhibition, % at 38.7 µM; 9.2% of 290,000 active; Vero cells, Shiga toxin protein synthesis inhibition reporter; AID 2315, 2010; in the data active means inhibition mostly above about 28%, no sharp cut-off; inactive means mostly below about 43%; further: 0% is about no effect
LmPK inhibitor – qHTS Assay for Inhibitors of Leishmania Mexicana Pyruvate Kinase (LmPK) | purified LmPK, Kinase-Glo ATP luminescence, 1 h | Potency, µM (highest dose often 57.5 µM), for inactives: top-dose activity change, negative = inhibition, usual class: inhibitors | 0.37% of 290,000 active | AID 1721, 2009; further: potency means the concentration at half of the fitted maximal effect; on the % scale 0 is the no-effect control and ±100 the full control effect
Target sequence (Q27686 whole entry, looked up): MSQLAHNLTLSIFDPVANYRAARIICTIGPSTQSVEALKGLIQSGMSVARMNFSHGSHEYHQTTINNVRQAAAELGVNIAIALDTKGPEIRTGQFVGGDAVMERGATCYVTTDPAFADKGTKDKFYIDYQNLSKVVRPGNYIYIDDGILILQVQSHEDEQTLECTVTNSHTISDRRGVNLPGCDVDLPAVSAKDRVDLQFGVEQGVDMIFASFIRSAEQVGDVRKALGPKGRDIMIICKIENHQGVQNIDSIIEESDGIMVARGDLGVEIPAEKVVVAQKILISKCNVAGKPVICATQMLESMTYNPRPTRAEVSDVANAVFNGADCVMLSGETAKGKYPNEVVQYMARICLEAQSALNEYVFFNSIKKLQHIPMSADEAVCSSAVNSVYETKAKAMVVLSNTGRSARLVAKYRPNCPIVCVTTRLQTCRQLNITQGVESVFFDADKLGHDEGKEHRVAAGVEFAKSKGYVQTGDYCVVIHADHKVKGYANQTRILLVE
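Kinase-Glo luminescence read after 1 h RT reaction of 0.1 nM LmPK with 0.5 mM PEP and 0.1 mM ADP. Activity scaled between uninhibited and enzyme-free controls.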
CHX counter – Cycloheximide Counterscreen for Small Molecule Inhibitors of Shiga Toxin; AID 2314, 2010; 12% of 300,000 active; cell reporter, cycloheximide protein synthesis inhibition counterscreen; max response, %; in the data active means max response mostly above about 13%, no sharp cut-off; inactive means mostly below about 14%; further: read at 38.3 µM for the half of the compounds with a filed dose; 0% is about no effect
Active calls of the source: *; ? = inconclusive; / = no result shown; + = active, no number; [ ] = dose if it differs, or a comment. In the library only some 14% were active in any assay of this set; here they are far more common. Unless noted, the call rests on the fitted dose curve; in most records, active means well fitted curve in the direction sought with a large enough effect; inconclusive means small, poorly fitted or top-dose-only effect, or another doubt; inactive means no such curve, though single readings can be large; an effect the other way counts as inactive or inconclusive.

SMILES	NS1 inh	Giardia FBPA inh	Shiga toxin inh	LmPK inhibitor	CHX counter
O=C(/C=C\Nc1ccc2c(c1)OCO2)c1ccc2c(c1)OCO2	-5%	-1%	95*	?	29*
Fc1ccccc1Cc1noc(CN2CCN(c3ccc(Cl)cn3)CC2)n1	-5%	3%	0	4%	1
CCOC(=O)N1CCN(C(=O)Nc2ccc3nc(C)sc3c2)CC1	-15%	-6%	31	-1%	17*
CCCC[C@@H]1C[C@H]1C(NC(=O)c1ccc(C(F)(F)F)cc1)c1ccc(C(=O)OC)cc1 (stereo partly drawn)	/	2%	/	/	/
O=C(Nc1ccccc1C(F)(F)F)C1CCN(C(=O)Cc2ccccc2)CC1	-10%	-5%	-3	-5%	-2
Cc1ccc(SCC(=O)Nc2cc([N+](=O)[O-])ccc2O)cc1	-6%	23%	55*	5%	28*
CCCc1cc(C(=O)NC2CCCC2)no1	-15%	1%	86*	-3%	41*
Cc1[nH]n(-c2ccccc2)c(=O)c1N=Nc1nccs1	-149%	-11%	26	-9%	14*
O=C(Nc1ccc(C(=O)NCc2ccc(F)cc2)cc1)C1=CSCCO1	-11%	1%	102*	0%	38*
O=c1[nH]c2ccccc2nc1/C=C(\O)c1cccs1	-32%	15%	109*	-3%	42*
COc1ccc(SC[C@H](CC(C)C)N2CCN(C)CCC2=O)cc1	4%	0%	75*	-2%	17*
CC(C)C(=O)Nc1cccc(NC(=S)NC(=O)c2ccc3c(c2)OCO3)c1	-13%	/	-20	-5%	-3
CCC(C)NC(=O)CSc1ccc(Cl)cc1 (stereo not drawn)	5%	0%	+	-1%	18*
C=CCc1ccc(OCCCCN2CCC(C)CC2)c(OC)c1	-10%	-19%	-2	-2%	-1
CCOc1ccc(CCNC(=O)c2cc(C)nn2-c2ccccc2)cc1	-4%	-1%	-2	0%	6
C=CCN1c2ccccc2[C@]23C[C@@H](C(=O)OC)N(S(=O)(=O)c4c(C)noc4C)C2=NC(C(=O)OC)=C(C(=O)OC)[C@H]13	/	0%[12.9 µM]	/	-6%[11.5 µM]	/
N#Cc1c(/N=C/c2ccco2)sc2c1CCCCC2	-43%	-6%	125	?	35*
Cc1ccccc1NC(=O)CCS(=O)(=O)c1cccc2nonc12	4%	-12%	-7	13%	-4
Cc1ccc(-n2nnnc2SCC(=O)Nc2ccc3c(c2)COC3=O)cc1C	8%	12%	-4	2%	17*
Cc1cc(C)n2nc(N)c(N=Nc3ccccc3)c2n1	-6%	1%	58	-3%	25
Cc1cccc(S(=O)(=O)Nc2ccc(-c3cn4ccccc4n3)cc2)c1	-16%	9%	18	-1%	13*
O=c1c2c3c(sc2ncn1/N=C/c1ccccc1)CCCC3	-3%	2%	64*	0%	19*
COc1ccc(OC)c(C2=Nn3c(nnc3-c3cc(C)[nH]n3)SC2)c1	1%	-13%	-13	-3%	-4
CN(C)c1ncc2nc(-c3ccccc3)c(=O)n(C3CC3)c2n1	/	-13%	/	/	/
NC(Cc1c[nH]c2ccccc12)C(=O)NCC(=O)O (stereo not drawn)	/	-10%	/	/	/
Cc1c(C(=O)Oc2ccc(-c3cnc4ccccc4n3)cc2)cccc1[N+](=O)[O-]	-10%	9%	95*	-1%	37*
CC(=O)N1CCSc2ccc(S(=O)(=O)Nc3cccc(C)c3)cc21	-12%	/	-5	-1%	1
COc1ccc(C(=O)NCc2ccc3c(c2)cc(C)n3C)cc1OC	/	-18%	6	1%	8
CC(C)c1cccc(C(C)C)c1NC(=O)CN1CCCC1	-10%	0%	-7	5%	-2
CC1(C)Cc2c(sc3ncnc(NN)c23)CO1	-3%	14%	8	3%	-1

High-throughput results deposited in PubChem BioAssay by National Center for Advancing Translational Sciences (NCATS).
